Reference: PubChem BioAssay (Tox21)
Several values for one entry are separate records, joined by “and”; a condition that tells them apart may be missing. Equal entries are not always repeated. Inconclusive results are not listed. A structure can be active in one record and inactive in another. Activity calls are given as the source filed them. Unless noted, calls come from the whole dose curve; as a rule, active = well fitted curve in the direction sought with a large enough effect in the repeat runs; inconclusive = weak or mixed curves; inactive = no such curve, though single readings can be large; an effect the other way counts as inactive or inconclusive.

Key:
[1] = qHTS assay to identify small molecule agonists of the hypoxia (HIF-1) signaling pathway - cell viability counter screen (AID 1224844; calls by dose curve; note: nearly all actives have a fitted effect of over 50% in size)
Summary of the method: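 Cytotoxicity was measured in parallel with the HRE-driven beta-lactamase readout: after 17 hrs of compound exposure at 37C, HRE-bla ME-180 cells received CellTiter-Glo and luminescence was recorded 30 min later.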

[2] = qHTS assay to identify small molecule agonists of H2AX (AID 1224845; active = well fitted activation curve with a large enough effect in the signal ratio in the repeat runs, not every such curve was filed as active; the % refers to the signal ratio)
Summary of the method: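 Wild-type CHO-K1 cells plated overnight, then exposed 3 hr at 37C to compounds at 15 concentrations (0.76% DMSO). Lysed, then HTRF anti-pH2AX(S139)-cryptate/anti-H2AX-d2 detection after 24 hr at room temperature; emissions 665 and 620 nm.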

[3] = qHTS assay to identify small molecule agonists of the hypoxia (HIF-1) signaling pathway (AID 1224846; active = well fitted activation curve with a large enough effect in the signal ratio in the repeat runs, not every such curve was filed as active; the % refers to the signal ratio)
Summary of the method: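 Compounds from the Tox21 10K library, dissolved in DMSO, are tested for induction of a hypoxia response element–controlled beta-lactamase reporter in ME-180 cells. Exposure lasts 17 hrs at 37C after a 5 hr settling period, followed by CCF4-AM FRET substrate.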

[4] = qHTS assay to identify small molecule agonists of H2AX - cell viability counter screen (AID 1224847; calls by dose curve; note: nearly all actives have a fitted effect of over 30% in size; note: potency is the fitted concentration of half-maximal effect)
Summary of the method: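 CHO-K1 wt, 1000 cells/well, o/n 37C; cpds 15 conc, 3 h 37C, 0.76% DMSO; CellTiter-Glo, 30 min RT, luminescence.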

[5] = qHTS assay to identify small molecule antagonists of the estrogen related receptor (ERR) signaling pathway from Tox21 library (AID 1224848); note: nearly all actives have a fitted effect of over 50% in size; note: potency is the fitted concentration of half-maximal effect
Summary of the method: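 Tox21 10K compounds in DMSO tested for ERR pathway antagonism in NTP's ERR cell line; 18 h, 37 C exposure; ONE-Glo luminescence.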

[6] = qHTS assay to identify small molecule agonists of the estrogen related receptor (ERR) signaling pathway from Tox21 library (AID 1224849; calls by dose curve; note: nearly all actives have a fitted effect of over 15% in size); details: ERR reporter cell line, ONE-Glo luciferase, 18 h; at 92.4 µM (top of the series) unless noted
Summary of the method: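 Cells carrying the ERR reporter were plated and allowed to settle for 6 h, exposed to library compounds for 18 h at 37 C, then lysed with ONE-Glo and luminescence measured.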

[7] = qHTS RealTime-Glo MT Cell Viability Assay in HepG2 cells - 24 hour (AID 1224867); note: nearly all actives have a fitted effect of over 50% in size
Summary of the method: (§1)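 HepG2 suspension premixed with RealTime-Glo reagents is plated at 600 cells per well and left 5 h at 37 C/5% CO2. Compounds in DMSO then go in, and bioluminescence reflecting viable cell number is recorded over 40 h.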

[8] = qHTS RealTime-Glo MT Cell Viability Assay in HEK293 cells - 32 hour (AID 1224868); note: nearly all actives have a fitted effect of over 50% in size; note: potency is the fitted concentration of half-maximal effect
Summary of the method: (§2)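 Reads taken at 0, 8, 16, 24, 32 and 40 h from the same wells. HEK293 cells (600/well) carried RealTime-Glo reagents from seeding, with compound added after a 5 h settle at 37 C.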

[9] = A CellTox Green Cytotoxicity Assay to monitor cytotoxicity in HEK293 cells - 0 hour (AID 1224869); note: nearly all actives have a fitted effect of over 50% in size
Summary of the method: (§3)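 Cells (HEK293, 600/well) and dye reagent are dispensed together. After 5 h at 37 C, 23 nL compound is pinned in. Plates stay at 37 C for 40 h with fluorescence read at 0h, 8h, 16h, 24h, 32h and 40h.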

[10] = A CellTox Green Cytotoxicity Assay to monitor cytotoxicity in HEK293 cells - 40 hour (AID 1224871); note: nearly all actives have a fitted effect of over 45% in size; note: potency is the fitted concentration of half-maximal effect
Summary of the method: as §3

[11] = qHTS RealTime-Glo MT Cell Viability Assay in HEK293 cells - 16 hour (AID 1224872); note: nearly all actives have a fitted effect of over 50% in size; note: potency is the fitted concentration of half-maximal effect
Summary of the method: as §2

[12] = qHTS RealTime-Glo MT Cell Viability Assay in HepG2 cells - 8 hour (AID 1224873); note: nearly all actives have a fitted effect of over 55% in size
Summary of the method: (§4)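 HepG2 cells mixed with RealTime-Glo MT reagents (NanoLuc plus cell-permeant prosubstrate) were seeded at 600 cells/well, incubated 5 h at 37 C/5% CO2, then pinned with compounds in DMSO; nonlytic luminescence tracked viability during 40 h treatment.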

[13] = qHTS RealTime-Glo MT Cell Viability Assay in HEK293 cells - 40 hour (AID 1224874); details: RealTime-Glo luminescence; max response: stronger effect = lower value; note: nearly all actives have a fitted effect of over 50% in size; note: potency is the fitted concentration of half-maximal effect
Summary of the method: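 Real-time viability in HEK293: signal arises when living cells convert a prosubstrate for NanoLuc in the medium, so luminescence tracks viable cell number. Compound (23 nL, DMSO) added 5 h post-seeding; kinetic reads at 0–40 h, 37 C.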

[14] = A CellTox Green Cytotoxicity Assay to monitor cytotoxicity in HEK293 cells - 24 hour (AID 1224875); note: nearly all actives have a fitted effect of over 45% in size
Summary of the method: as §3

[15] = A CellTox Green Cytotoxicity Assay to monitor cytotoxicity in HepG2 cells - 16 hour (AID 1224876); note: nearly all actives have a fitted effect of over 45% in size; note: potency is the fitted concentration of half-maximal effect
Summary of the method: (§5)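 Cells and non-lytic dye reagent are dispensed together (600 HepG2 cells/well) and incubated 5 h before DMSO compound transfer. Kinetic fluorescence is then recorded in the same wells during 40 h at 37 C.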

[16] = qHTS RealTime-Glo MT Cell Viability Assay in HepG2 cells - 32 hour (AID 1224877); note: nearly all actives have a fitted effect of over 55% in size
Summary of the method: as §1

[17] = A CellTox Green Cytotoxicity Assay to monitor cytotoxicity in HepG2 cells - 24 hour (AID 1224878); note: nearly all actives have a fitted effect of over 45% in size; note: potency is the fitted concentration of half-maximal effect
Summary of the method: as §5

[18] = A CellTox Green Cytotoxicity Assay to monitor cytotoxicity in HepG2 cells - 40 hour (AID 1224879); note: nearly all actives have a fitted effect of over 40% in size; note: potency is the fitted concentration of half-maximal effect
Summary of the method: as §5

[19] = qHTS RealTime-Glo MT Cell Viability Assay in HepG2 cells - 40 hour (AID 1224870); note: nearly all actives have a fitted effect of over 50% in size; note: potency is the fitted concentration of half-maximal effect
Summary of the method: as §4

[20] = target: Thyrotropin receptor (Homo sapiens) (UniProt P16473); experiment: qHTS assay to identify small molecule agonists of the thyroid stimulating hormone receptor (TSHR) signaling pathway (AID 1224843; calls by dose curve; note: nearly all actives have a fitted effect of over 45% in size)
Chain of Thyrotropin receptor (Homo sapiens) (P16473 whole entry, looked up): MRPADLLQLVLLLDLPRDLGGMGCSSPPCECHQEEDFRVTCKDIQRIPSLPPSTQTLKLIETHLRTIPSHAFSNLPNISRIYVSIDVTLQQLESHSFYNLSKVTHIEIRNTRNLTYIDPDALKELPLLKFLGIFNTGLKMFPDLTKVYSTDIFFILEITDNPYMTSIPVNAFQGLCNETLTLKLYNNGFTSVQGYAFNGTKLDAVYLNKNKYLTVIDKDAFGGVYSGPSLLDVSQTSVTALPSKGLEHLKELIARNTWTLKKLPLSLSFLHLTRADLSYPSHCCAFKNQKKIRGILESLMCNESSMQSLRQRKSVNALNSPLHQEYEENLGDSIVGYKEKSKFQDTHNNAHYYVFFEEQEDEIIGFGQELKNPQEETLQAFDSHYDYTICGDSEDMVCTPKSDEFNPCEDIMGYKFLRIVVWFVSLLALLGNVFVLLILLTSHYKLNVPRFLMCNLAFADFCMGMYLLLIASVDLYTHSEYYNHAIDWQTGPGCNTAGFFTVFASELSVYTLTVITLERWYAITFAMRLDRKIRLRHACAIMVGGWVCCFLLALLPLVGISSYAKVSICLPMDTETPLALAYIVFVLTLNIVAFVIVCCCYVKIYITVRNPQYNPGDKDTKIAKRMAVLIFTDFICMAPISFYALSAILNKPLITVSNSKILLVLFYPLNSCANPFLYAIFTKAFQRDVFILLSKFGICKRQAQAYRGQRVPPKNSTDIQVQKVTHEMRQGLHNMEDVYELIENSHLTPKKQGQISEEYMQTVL
Summary of the method: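 Using 15 concentrations per compound in triplicate, cAMP production was monitored in TSHR-HEK293 cells after 30 min compound incubation at RT; HTRF reagents followed, with fluorescence intensity recorded after 1 h.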
% is set by controls: 0 for no effect and ±100 for the full control effect.

CC(Cl)C(C)Cl (stereo unspecified)
inactive: Potency [1] | Potency [2] | outcome [3] | Potency [4] | Potency [5] | activity change, positive = activation [6] 0.315% | Potency [7] | Potency [8] | Potency [9] | Potency [10] | Potency [11] | Potency [12] | max response [13] 1.04% | Potency [14] | Potency [15] | Potency [16] | Potency [17] | Potency [18]

CCOc1ccc(C(C)(C)COCc2cccc(Oc3ccccc3)c2)cc1
inactive: Potency [1] | Potency [2] | outcome [3] | Potency [7] | Potency [8] | Potency [9] | Potency [19] | Potency [10] | Potency [11] | Potency [12] | max response [13] 11.2% | Potency [14] | Potency [15] | Potency [16] | Potency [17] | Potency [18]

O=C1C(=O)c2cccc3cccc1c23
inactive: Potency [20] | Potency [4] | Potency [7] | Potency [9] | Potency [10] | Potency [14] | Potency [15] | Potency [17] | Potency [18]
active: Potency [19] 17.4 µM

CN(N=O)c1ccc([N+](=O)[O-])cc1
active: Potency [17] 43.6 µM
inactive: Potency [1] | Potency [2] | Potency [4] | Potency [7] | Potency [8] | Potency [9] | Potency [19] | Potency [10] | Potency [11] | Potency [12] | max response [13] -1.54% | Potency [14] | Potency [15]

[O-][Cl+]O
inactive: Potency [1] | Potency [2] | outcome [3] | Potency [4] | Potency [5] | activity change, positive = activation [6] 8.47% | Potency [7] | Potency [8] | Potency [9] | Potency [19] | Potency [11] | Potency [12] | max response [13] 2.38% | Potency [14] | Potency [15] | Potency [16] | Potency [17] | Potency [18]

ClCCCCBr
inactive: Potency [1] | Potency [2] | outcome [3] | Potency [4] | Potency [7] | Potency [8] | Potency [9] | Potency [19] | Potency [10] | Potency [11] | Potency [12] | max response [13] -9.07% | Potency [14] | Potency [15] | Potency [16] | Potency [17] | Potency [18]

COP(=O)(OC)O/C(=C/Cl)c1cc(Cl)c(Cl)cc1Cl
active: Potency [5] 22.9 µM | Potency [18] 36.6 µM
inactive: Potency [1] | Potency [2] | activity change, positive = activation [6] -67.5% | Potency [7] | Potency [9] | Potency [19] | Potency [12] | Potency [14] | Potency [15] | Potency [16] | Potency [17]

CCOP(=O)(OCC)O/C(=C/Cl)c1ccc(Cl)cc1Cl
inactive: Potency [1] | Potency [2] | activity change, positive = activation [6] -61.6% | Potency [7] | Potency [9] | Potency [19] | Potency [10] | Potency [12] | Potency [14] | Potency [15] | Potency [17]
active: Potency [5] 6.86 µM | Potency [8] 21.9 µM | Potency [13] 19.5 µM

CN1[C@@H]2CC[C@H]1CC(OC(=O)c1cc(Cl)cc(Cl)c1)C2 (stereo partly specified)
inactive: Potency [1] | Potency [2] | outcome [3] | Potency [4] | Potency [9] | Potency [19] | Potency [10] | Potency [11] | Potency [12] | Potency [14]
active: Potency [15] 21.3 µM | Potency [17] 23.9 µM | Potency [18] 23.9 µM

CCn1cc[n+](C)c1
active: Potency [13] 1.56 µM
inactive: Potency [1] | Potency [2] | Potency [7] | Potency [9] | Potency [10] | Potency [11] | Potency [12] | max response [13] 0.829% [middle of 11 runs] | Potency [14] | Potency [15] | Potency [17]
inactive and 1.75 µM (active): Potency [8]
inactive and 44 µM (active): Potency [19]
inactive and 55.5 µM (active): Potency [18]

O=C(N[C@H](c1ccccc1)[C@@H]1CN2CCC1CC2)c1c(Cl)ccc(C(F)(F)F)c1Cl
active: Potency [4] 182 µM | Potency [5] 39.2 µM | Potency [8] 70.2 µM | Potency [10] 78.8 µM | Potency [11] 78.8 µM | Potency [13] 70.2 µM | Potency [18] 70.2 µM
inactive: Potency [1] | outcome [3] | activity change, positive = activation [6] -42.3% | Potency [9] | Potency [19] | Potency [12] | Potency [15]

COC(N)=O
inactive: Potency [2] | Potency [7] | Potency [8] | Potency [9] | Potency [19] | Potency [10] | Potency [11] | Potency [12] | Potency [14] | Potency [15] | Potency [16] | Potency [17] | Potency [18]

OCCCBr
inactive: Potency [2] | outcome [3] | Potency [5] | activity change, positive = activation [6] -6.8% | Potency [7] | Potency [8] | Potency [9] | Potency [19] | Potency [10] | Potency [11] | Potency [12] | max response [13] -0.927% | Potency [14] | Potency [15] | Potency [17] | Potency [18]

CCOP(=S)(OCC)Oc1cc(Cl)c(Br)cc1Cl
inactive: Potency [1] | outcome [3] | Potency [7] | Potency [8] | Potency [9] | Potency [10] | Potency [11] | Potency [12] | max response [13] -15.7% | Potency [14] | Potency [15] | Potency [16] | Potency [17] | Potency [18]

C[C@]12CC[C@H]3[C@@H](CCC4=CC(=O)CC[C@@H]43)[C@@H]1CC[C@@H]2OC(=O)CCC1CCCCC1
inactive: Potency [1] | outcome [3] | Potency [7] | Potency [8] | Potency [9] | Potency [19] | Potency [10] | Potency [11] | Potency [12] | max response [13] -18.6% | Potency [14] | Potency [15] | Potency [17] | Potency [18]

COc1nn(CSP(=S)(OC)OC)c(=O)s1
inactive: Potency [7] | Potency [8] | Potency [9] | Potency [19] | Potency [10] | Potency [11] | Potency [12] | max response [13] -3.23% | Potency [14] | Potency [15] | Potency [16]

CCC(COC(=O)c1cc(OC)c(OC)c(OC)c1)(c1ccccc1)N(C)C (stereo unspecified)
active: Potency [11] 26.8 µM
inactive: Potency [1] | Potency [7] | Potency [9] | Potency [10] | Potency [12] | Potency [14] | Potency [15] | Potency [16] | Potency [17] | Potency [18]
